# Test results as given in PubChem BioAssay (NCATS).
# Inconclusive results are not listed. A call without a number means that no potency is given here. Active and inactive are the calls of the source. Calls follow the shape of the dose curve; as a rule, active = well fitted curve in the direction sought with a large enough effect; inconclusive = small, poorly fitted or top-dose-only effect, or another doubt; inactive = no such curve, though single readings can be large; an effect the other way counts as inactive or inconclusive.
# Legend:
# [1] = qHTS of pediatric cancer cell lines to identify multiple opportunities for drug repurposing: Primary screen for TC32 cells (AID 1347089); also: nearly all actives have a fitted effect of over 60% in size; also: potency is read from the fitted curve at half-maximal effect
# Procedure, shortened: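 Luminescent ATP read-out (CellTiter-Glo) of metabolically active TC32 cells after 48 h exposure. Concentration-response curves came from 11-point (MIPE, 0.78 nM–46 µM) or 8-point (NPC, 0.59 nM–46 µM) primary titrations; follow-up used 11 points.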
# [2] = qHTS of pediatric cancer cell lines to identify multiple opportunities for drug repurposing: Primary screen for DAOY cells (AID 1347090); also: nearly all actives have a fitted effect of over 55% in size; also: potency is read from the fitted curve at half-maximal effect
# Procedure, shortened: (§1)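 Viability measured as metabolically active cells via CellTiter-Glo luminescence following 48 hours of compound exposure, 11-point dilutions in confirmatory testing. 500-1,000 cells/well plated 5 hours before dosing; controls were DMSO and 2.3 µM bortezomib.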
# [3] = qHTS of pediatric cancer cell lines to identify multiple opportunities for drug repurposing: Primary screen for SJ-GBM2 cells (AID 1347091); also: potency is read from the fitted curve at half-maximal effect
# Procedure, shortened: as §1
# [4] = qHTS of pediatric cancer cell lines to identify multiple opportunities for drug repurposing: Primary screen for A673 cells (AID 1347092); also: nearly all actives have a fitted effect of over 45% in size; also: potency is read from the fitted curve at half-maximal effect
# Procedure, shortened: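 Cell viability of A673 measured by CellTiter-Glo ATP luminescence after 48 hours compound exposure. Dilution series spanned 0.78 nM to 46 µM (MIPE, 11-point) or 0.59 nM to 46 µM (NPC, 8-point); bortezomib 2.3 uM positive control.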
# [5] = qHTS of pediatric cancer cell lines to identify multiple opportunities for drug repurposing: Primary screen for SK-N-MC cells (AID 1347093); also: potency is read from the fitted curve at half-maximal effect
# Procedure, shortened: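 Metabolically active cells were quantified by ATP-dependent luminescence (CellTiter-Glo, 15 min at room temperature) following 48 h treatment. Cells had been plated at 500-1,000 per well and settled for 5 h beforehand.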
# [6] = qHTS of pediatric cancer cell lines to identify multiple opportunities for drug repurposing: Primary screen for BT-37 cells (AID 1347094); also: potency is read from the fitted curve at half-maximal effect
# Procedure, shortened: (§2)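 Primary screen of approved and investigational compounds on cells in growth media at 37 degrees C, 5% CO2. MIPE set at 11-point and NPC set at 8-point dilutions; viability scored by ATP-based luminescence at 48 hours.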
# [7] = qHTS of pediatric cancer cell lines to identify multiple opportunities for drug repurposing: Primary screen for NB-EBc1 cells (AID 1347095); also: potency is read from the fitted curve at half-maximal effect
# Procedure, shortened: as §2
# [8] = qHTS of pediatric cancer cell lines to identify multiple opportunities for drug repurposing: Primary screen for Saos-2 cells (AID 1347097); also: nearly all actives have a fitted effect of over 40% in size; also: potency is read from the fitted curve at half-maximal effect
# Procedure, shortened: as §2
# [9] = qHTS of pediatric cancer cell lines to identify multiple opportunities for drug repurposing: Primary screen for SK-N-SH cells (AID 1347098); also: nearly all actives have a fitted effect of over 65% in size; also: potency is read from the fitted curve at half-maximal effect
# Procedure, shortened: (§3)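 Cells (500-1,000/well) rested 5 h, then received compounds for 48 h; metabolically active cells were measured by CellTiter-Glo luminescence. Final concentrations spanned up to 46 µM (MIPE, 11-point) or 0.59 nM-46 µM (NPC, 8-point) in primary screens, 11-point in follow-ups.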
# [10] = qHTS of pediatric cancer cell lines to identify multiple opportunities for drug repurposing: Primary screen for NB1643 cells (AID 1347099); also: nearly all actives have a fitted effect of over 50% in size; also: potency is read from the fitted curve at half-maximal effect
# Procedure, shortened: as §2
# [11] = qHTS of pediatric cancer cell lines to identify multiple opportunities for drug repurposing: Primary screen for LAN-5 cells (AID 1347100); also: potency is read from the fitted curve at half-maximal effect
# Procedure, shortened: (§4)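 Viability after 48 h compound treatment at 37C, 500-1,000 cells/well, read as ATP luminescence with CellTiter-Glo. Primary screens used 11-point (MIPE, 0.78 nM-46 µM) or 8-point (NPC, 0.59 nM-46 µM) final concentrations; follow-up screens used 11-point dilutions.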
# [12] = qHTS of pediatric cancer cell lines to identify multiple opportunities for drug repurposing: Primary screen for BT-12 cells (AID 1347101); also: nearly all actives have a fitted effect of over 25% in size; also: potency is read from the fitted curve at half-maximal effect
# Procedure, shortened: as §3
# [13] = qHTS of pediatric cancer cell lines to identify multiple opportunities for drug repurposing: Primary screen for Rh18 cells (AID 1347102); also: nearly all actives have a fitted effect of over 65% in size; also: potency is read from the fitted curve at half-maximal effect
# Procedure, shortened: as §4
# [14] = qHTS of pediatric cancer cell lines to identify multiple opportunities for drug repurposing: Primary screen for OHS-50 cells (AID 1347103); also: nearly all actives have a fitted effect of over 40% in size; also: potency is read from the fitted curve at half-maximal effect
# Procedure, shortened: as §3
# [15] = qHTS of pediatric cancer cell lines to identify multiple opportunities for drug repurposing: Primary screen for RD cells (AID 1347104); also: nearly all actives have a fitted effect of over 55% in size; also: potency is read from the fitted curve at half-maximal effect
# Procedure, shortened: as §2
# [16] = qHTS of pediatric cancer cell lines to identify multiple opportunities for drug repurposing: Primary screen for MG 63 (6-TG R) cells (AID 1347105); also: nearly all actives have a fitted effect of over 50% in size; also: potency is read from the fitted curve at half-maximal effect
# Procedure, shortened: as §2
# [17] = qHTS of pediatric cancer cell lines to identify multiple opportunities for drug repurposing: Primary screen for control Hh wild type fibroblast cells (AID 1347106); also: nearly all actives have a fitted effect of over 55% in size; also: potency is read from the fitted curve at half-maximal effect
# Procedure, shortened: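 Cells (500-1,000/well) in growth media were settled 5 h at 37 degrees C, then given compounds for 48 h. Viability was read as CellTiter-Glo luminescence. Primary runs used MIPE at 11 points (0.78 nM-46 µM) and NPC at 8 points (0.59 nM-46 µM); follow-ups used 11 points.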
# [18] = qHTS of pediatric cancer cell lines to identify multiple opportunities for drug repurposing: Primary screen for Rh30 cells (AID 1347107); also: nearly all actives have a fitted effect of over 75% in size; also: potency is read from the fitted curve at half-maximal effect
# Procedure, shortened: as §4
# [19] = qHTS of pediatric cancer cell lines to identify multiple opportunities for drug repurposing: Primary screen for U-2 OS cells (AID 1347096); also: nearly all actives have a fitted effect of over 50% in size
# Procedure, shortened: as §4
# [20] = qHTS of pediatric cancer cell lines to identify multiple opportunities for drug repurposing: Primary screen for Rh41 cells (AID 1347108); also: nearly all actives have a fitted effect of over 70% in size; also: potency is read from the fitted curve at half-maximal effect
# Procedure, shortened: as §2
SMILES,Potency [1],Potency [2],Potency [3],Potency [4],Potency [5],Potency [6],Potency [7],Potency [8],Potency [9],Potency [10],Potency [11],Potency [12],Potency [13],Potency [14],Potency [15],Potency [16],Potency [17],Potency [18],Potency [19],Potency [20]
CC(C)N[C@@H]1CCn2c(=O)[nH]c3cccc(c32)[C@@H]1O,inactive,1.18 µM (active),6.62 µM (active),0.833 µM (active),1.05 µM (active),27.3 µM (active),inactive,5.26 µM (active),8.57 µM (active),4.18 µM (active),0.743 µM (active),3.06 µM (active),4.69 µM (active),1.37 µM (active),3.72 µM (active),inactive,11.8 µM (active),1.48 µM (active),–,–
CS(=O)(=O)c1ccc(C(=O)C2C(=O)CCCC2=O)c([N+](=O)[O-])c1,inactive,inactive,inactive,inactive,0.001 µM (active),inactive,inactive,inactive,inactive,0.001 µM (active),inactive,inactive,inactive,inactive,–,inactive,inactive,inactive,inactive,–
Nc1ccc(Cl)cc1,inactive,inactive,inactive,inactive,inactive,inactive,inactive,inactive,inactive,inactive,inactive,inactive,inactive,inactive,inactive,inactive,inactive,inactive,inactive,inactive
Oc1ccc2c3c1O[C@H]1c4[nH]c5c(c4C[C@@]4(O)[C@@H](C2)N(CC2CC2)CC[C@]314)C[C@@]1(O)[C@H]2Cc3ccc(O)c4c3[C@@]1(CCN2CC1CC1)[C@H]5O4,inactive,inactive,inactive,inactive,inactive,inactive,inactive,inactive,inactive,inactive,inactive,inactive,inactive,inactive,inactive,inactive,inactive,inactive,inactive,inactive
NC1CC1c1ccccc1 (stereo unspecified),inactive,inactive,inactive,inactive,inactive,inactive,inactive,inactive,–,inactive,inactive,inactive,inactive,inactive,inactive,inactive,inactive,inactive,inactive,inactive
CC(C)(C)[C@]1(O)C[C@@H]2OC(=O)C[C@@]23C(=O)O[C@@H]2OC(=O)[C@H](O)C213 (stereo partly specified),inactive,inactive,inactive,inactive,inactive,inactive,inactive,inactive,–,inactive,inactive,inactive,inactive,inactive,inactive,inactive,inactive,inactive,inactive,inactive
COCC1(CO)C(=O)C2CCN1CC2 (stereo unspecified),20.8 µM (active),23.5 µM (active),2.09 µM (active),2.35 µM (active),1.18 µM (active),1.22 µM (active),0.264 µM (active),8.33 µM (active),1.08 µM (active),5.9 µM (active),0.833 µM (active),21.7 µM (active),inactive,3.85 µM (active),inactive,18.7 µM (active),inactive,–,inactive,20.9 µM (active)
Nc1c(Cl)c(Cl)c(Cl)c(Cl)c1Cl,inactive,inactive,inactive,inactive,inactive,inactive,inactive,inactive,inactive,inactive,inactive,inactive,inactive,inactive,inactive,inactive,–,inactive,inactive,inactive
CC(C)N(CCNC(=O)CN1CCCC1=O)C(C)C,inactive,inactive,inactive,inactive,inactive,inactive,inactive,inactive,inactive,inactive,inactive,inactive,inactive,inactive,inactive,inactive,inactive,inactive,inactive,inactive
Fc1cc(Br)ccc1CBr,inactive,inactive,inactive,inactive,inactive,inactive,inactive,inactive,–,inactive,inactive,inactive,inactive,inactive,inactive,inactive,inactive,inactive,inactive,inactive
C=CC(=O)NCNC(=O)C=C,inactive,inactive,inactive,inactive,inactive,inactive,inactive,inactive,inactive,inactive,inactive,inactive,inactive,inactive,inactive,inactive,–,inactive,inactive,inactive
O=C(N[C@H]1CN2CCC1CC2)c1ccc(Cl)cc1,inactive,18.7 µM (active),inactive,5.9 µM (active),1.66 µM (active),–,inactive,–,6.81 µM (active),2.64 µM (active),inactive,inactive,–,–,26.4 µM (active),–,–,–,inactive,–
CC(C)(C)NC[C@H](O)c1ccc(O)cc1Cl,inactive,inactive,inactive,inactive,–,inactive,inactive,inactive,inactive,inactive,inactive,inactive,inactive,inactive,inactive,inactive,inactive,inactive,inactive,inactive
COC[C@H]1OC(=O)c2coc3c2[C@@]1(C)C1=C(C3=O)[C@@H]2CC[C@H](O)[C@@]2(C)C[C@@H]1OC(C)=O,inactive,14.8 µM (active),0.469 µM (active),9.35 µM (active),0.296 µM (active),6.85 µM (active),0.526 µM (active),2.09 µM (active),27.1 µM (active),–,2.64 µM (active),–,4.69 µM (active),0.306 µM (active),14.8 µM (active),1.87 µM (active),inactive,–,–,11.8 µM (active)
O=C(O)COc1nc(Cl)c(Cl)cc1Cl,inactive,inactive,inactive,inactive,–,inactive,inactive,0.001 µM (active),inactive,inactive,inactive,–,inactive,inactive,inactive,inactive,inactive,inactive,inactive,inactive
CCCC[N+]1(C)[C@H]2CC(OC(=O)[C@H](CO)c3ccccc3)C[C@H]1[C@H]1O[C@H]12 (stereo partly specified),inactive,inactive,inactive,inactive,inactive,–,inactive,inactive,–,inactive,inactive,inactive,inactive,inactive,inactive,inactive,inactive,inactive,inactive,inactive
O=[N+]([O-])c1ccc([As](=O)(O)O)cc1,inactive,inactive,inactive,inactive,inactive,inactive,inactive,inactive,inactive,inactive,inactive,inactive,inactive,inactive,inactive,inactive,inactive,inactive,–,inactive
CCOP(=O)(NC(C)C)Oc1ccc(SC)c(C)c1 (stereo unspecified),inactive,inactive,inactive,inactive,–,inactive,inactive,inactive,–,inactive,inactive,–,inactive,–,inactive,inactive,inactive,inactive,inactive,inactive
O=[N+]([O-])/N=C1\NCCN1Cc1ccc(Cl)nc1,inactive,inactive,inactive,inactive,inactive,inactive,inactive,–,inactive,inactive,inactive,inactive,inactive,inactive,inactive,inactive,inactive,inactive,–,inactive
COCCOCCO,inactive,inactive,inactive,inactive,inactive,inactive,inactive,inactive,inactive,inactive,inactive,inactive,inactive,inactive,inactive,inactive,inactive,inactive,–,inactive
CC(N[C@H]1C[C@H]1c1ccccc1)c1ccc2c(c1)OCCO2 (stereo partly specified),inactive,inactive,inactive,inactive,–,inactive,inactive,inactive,–,inactive,inactive,inactive,inactive,inactive,inactive,inactive,inactive,inactive,inactive,inactive
OCCCBr,inactive,inactive,inactive,inactive,–,inactive,inactive,inactive,inactive,inactive,inactive,inactive,inactive,inactive,inactive,inactive,inactive,inactive,inactive,inactive
CC1=NN=C(c2ccc(N)cc2)c2cc3c(cc2C1)OCO3,inactive,inactive,inactive,inactive,inactive,inactive,inactive,inactive,–,–,inactive,inactive,inactive,inactive,inactive,inactive,–,inactive,–,inactive
CC(=CCCC1=CCC(C2=CC(=O)OC2O)OC1O)CCC1=C(C)CCCC1(C)C (stereo unspecified),inactive,inactive,inactive,inactive,–,inactive,inactive,inactive,–,inactive,inactive,inactive,–,inactive,inactive,–,–,inactive,inactive,–
N#C[C@H](O[C@@H]1O[C@H](CO[C@@H]2O[C@H](CO)[C@H](O)[C@H](O)[C@H]2O)[C@H](O)[C@H](O)[C@H]1O)c1ccccc1,inactive,23.5 µM (active),26.4 µM (active),29.6 µM (active),–,24.3 µM (active),inactive,18.7 µM (active),–,11.8 µM (active),23.5 µM (active),24.3 µM (active),–,21.7 µM (active),33.2 µM (active),–,inactive,–,inactive,–
